Measured values from PubChem BioAssay AID540277 (National Center for Advancing Translational Sciences (NCATS), 2011).
Out of some 320,000 compounds screened, about 55 (0.02%) were called active. Roughly 3% stayed inconclusive and do not appear here. Only a selection was taken, and actives are over-represented in it overall. Values without a mark were called inactive. Rule as the data show it: active = potentiation above about 80%; inconclusive = between about 30% and that limit; inactive = weaker than that.

Molecular target: Transient receptor potential cation channel subfamily V member 1 (Homo sapiens) (UniProt Q8NER1)
Sequence (Q8NER1 whole entry, looked up): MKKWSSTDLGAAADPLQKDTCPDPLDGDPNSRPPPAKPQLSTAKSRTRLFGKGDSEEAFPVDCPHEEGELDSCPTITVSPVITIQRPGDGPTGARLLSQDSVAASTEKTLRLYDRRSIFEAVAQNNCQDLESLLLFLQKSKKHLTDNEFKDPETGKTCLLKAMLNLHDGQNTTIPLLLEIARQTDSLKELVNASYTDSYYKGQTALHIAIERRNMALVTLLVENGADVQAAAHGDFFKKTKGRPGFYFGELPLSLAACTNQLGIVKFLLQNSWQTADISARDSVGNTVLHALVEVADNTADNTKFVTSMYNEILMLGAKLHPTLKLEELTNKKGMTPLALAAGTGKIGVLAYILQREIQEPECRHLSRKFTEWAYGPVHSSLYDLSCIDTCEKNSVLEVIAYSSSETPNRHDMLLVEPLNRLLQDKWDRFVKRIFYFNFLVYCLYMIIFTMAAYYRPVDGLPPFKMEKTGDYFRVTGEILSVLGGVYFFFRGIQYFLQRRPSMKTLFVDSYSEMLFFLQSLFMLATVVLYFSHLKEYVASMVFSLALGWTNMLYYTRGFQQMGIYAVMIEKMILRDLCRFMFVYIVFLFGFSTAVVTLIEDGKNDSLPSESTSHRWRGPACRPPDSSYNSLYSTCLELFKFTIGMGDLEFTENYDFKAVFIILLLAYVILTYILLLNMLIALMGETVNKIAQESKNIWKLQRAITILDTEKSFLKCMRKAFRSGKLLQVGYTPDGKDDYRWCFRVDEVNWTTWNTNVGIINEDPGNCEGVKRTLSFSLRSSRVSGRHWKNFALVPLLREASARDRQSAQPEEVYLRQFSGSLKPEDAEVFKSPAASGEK
Test: HTS Assay for Compounds that Act as Potentiators of the Vanilloid Receptor 1; also: 0% is about no effect
Settings: TRPV1-expressing cells, Fluo-8 calcium influx, capsaicin EC20 potentiation; at 8.33 µM; active compounds read high
Excerpt: The transient receptor potential ion channel, family V, number 1, (TRPV1) is one of the most important molecular transducers of painful stimuli and a potential target for analgesic drug development. Although recent clinical trials with orthosteric antagonists have not produced a successful drug because of a hyperthermia side effect and their tendency to block thermal noxious pain, this ion channel is undeniably well placed in the pain pathway, and the idea of blocking pain signals before they enter the CNS is an excellent concept and of proven efficacy when TRPV1 agonists are used. We propose a new approach involving allosteric modulation to impose an activity-dependent constraint within the context of inflammation and tissue damage that would alter the responsiveness of the channel in a way that an orthosteric vanilloid antagonist cannot achieve. We believe that the allosteric modulator approach has not been explored for this target. The main goal of this proposal is to identify additional, new, potent allosteric modulators of TRPV1 that can be used to investigate TRPV1 function. Our recent report provides evidence of proof of concept, but the compounds are just at the edge of utility in terms of potency. […] The question of whether they can be used as analgesic agents is complex, but if suitable compounds are identified then testing for analgesic properties will be conducted. NIH Chemical Genomics Center [NCGC] NIH Molecular Libraries Probe Centers Network [MLPCN] MLPCN Grant: MH089480-1A1 Assay Submitter (PI): Michael Iadarola, National Institute of Dental and Cranofacial Research
Upon TRPV1 activation in TRPV1 cells, the channel opens and extracellular cations flow through the channel into the cytosol. A calcium binding dye (Fluo-8) becomes fluorescent when bound to calcium. This dye is pre-loaded into cells and is used as a marker for calcium influx. The amount of accumulated calcium is precisely quantified using the FDSS kinetic reader and the calcium dye. For the HTS assay, freshly prepared cells are plated at a density of 2000/well in 3 ul medium in 1536-well plates and cultured overnight at 35.5C. Cells will be loaded with 1 ul of the homogeneous calcium dye (ABD Bioquest) at room temperature for 40 to 90 minutes. Plates will be loaded into the FDSS kinetic reader and a 1 sec / cycle for 10 second baseline signal will be measured. Compound library will then be added with a pintool at 23 nl and measured kinetically for 3 minutes. This portion of the read is considered the agonist portion of the screen. Following the 3 minutes of incubation, an on board pipettor will deliver 1 ul of capsaicin for a final concentration equal to the EC20. Signal will be measured kinetically for an additional 2 minutes. This portion of the read is considered the allosteric enhancer portion of the screen. The FDSS reader has a standard filter set capable of measuring calcium bound Fluo-8 (ex=480 and em=520 nm).

In order of rising potentiation:
1. CN(C)S(=O)(=O)c1ccc(C(=O)NCC2(N3CCOCC3)CCCCC2)cc1  -44.6%
2. COc1ccccc1S(=O)(=O)NCc1ccc(C(=O)N(C)Cc2ccc(F)cc2)cc1  -20.6%
3. COc1cc(OC)c(C(=S)N2CCCC2)cc1OC  -20.3%
4. COc1ccc(C(C)(C)C)cc1NC(=O)CCN1C(=O)C2CCCCC2C1=O (stereo not given)  -20%
5. CC(C)N(C(=O)CN1CCN(S(=O)(=O)c2ccc(Br)s2)CC1)C(C)C  -18.3%
6. CC(C)Oc1ccc(C(=O)NCC(=O)Nc2ccc3c(c2)CCC3)cc1  -17.6%
7. COc1ccc(C)cc1NC(=O)CN1c2cccc3cccc(c23)S1(=O)=O  -17.5%
8. CCC1(C)NC(=O)N(CC(=O)N2CCN(c3cccc(Cl)c3)CC2)C1=O (stereo not given)  -16.1%
9. CCN(CC)S(=O)(=O)c1ccc(OC)c(NC(=O)CCc2c(C)noc2C)c1  -15%
10. O=C(COC(=O)c1cccc(Cl)c1)NC1CCCCCCC1  -13.9%
11. COc1ccc(-c2cc(C(=O)NCCCN3CCCC3=O)c3ccccc3n2)cc1OC  -7.67%
12. Cc1ccc(-c2nn(-c3ccccc3)cc2C(=O)NC2CCC(O)CC2)cc1 (stereo not given)  -7.64%
13. O=C(CSc1nnc(Nc2ccccc2F)s1)NC1CCCC1  -7.27%
14. COc1ccc(S(=O)(=O)N2CCN(c3ccc(F)cc3)CC2)cc1-c1noc(C)n1  -6.85%
15. COc1cccc(C(=O)n2ccc(-c3cccs3)n2)c1  -6.21%
16. O=C(COC(=O)CNC(=O)C1CCCCC1)NCc1ccccc1  -6.14%
17. CCCc1ccc(C(=O)COC(=O)CN2C(=O)NC3(CCCCC3C)C2=O)cc1 (stereo not given)  -5.74%
18. CCOc1cccc2cc(C(=O)OCC(=O)Nc3c(C)cccc3CC)c(=O)oc12  -5.16%
19. COc1cccc(C(=O)c2sc3nc(-c4ccccc4)cc(C(F)(F)F)c3c2N)c1  -4.5%
20. O=C(COC(=O)c1ccccc1Cl)NC1CCCCCCC1  -4.06%
21. O=C(NCC1CCCO1)c1cc2c(s1)CCCC2 (stereo not given)  -3.61%
22. O=C(OCC(=O)N1CCc2ccccc21)C1CCCN1S(=O)(=O)c1ccc(Cl)cc1 (stereo not given)  -3.33%
23. O=C(NCc1ccccc1CN1CCCC1)c1cccc(S(=O)(=O)Nc2ccc(F)cc2)c1  -2.77%
24. CN(C(=O)CSc1nnc(-c2ccc(C(C)(C)C)cc2)n1C)C1CCS(=O)(=O)C1 (stereo not given)  -2.39%
25. CC1CCN(C(=O)COC(=O)c2cc(=O)[nH]c3ccccc23)CC1  -1.92%
26. CN(Cc1cccs1)C(=O)CN1C(=O)c2ccccc2S1(=O)=O  -1.15%
27. COC(=O)c1ccc(-c2c(-c3ccccc3)ncc3cc(OC)c(OC)cc23)cc1  -0.0919%
28. N#Cc1ccccc1S(=O)(=O)N1CCN(Cc2c(O)ccc3ccccc23)CC1  0.42%
29. Nc1cc(N)nc(SCC(=O)Nc2cccc(S(=O)(=O)N3CCCCC3)c2)n1  0.644%
30. CN(CCOc1ccccc1)C(=O)c1cc(-c2ccco2)nc2ccccc12  1.05%
31. O=C(O)c1ccccc1N=N/C(=N/Nc1cc(S(=O)(=O)O)ccc1O)c1ccccc1  1.2%
32. Cn1c(SCC(=O)Nc2ccc(N3CCOCC3)cc2)nnc1C(F)(F)F  1.26%
33. O=C(N[C@@H](Cc1c[nH]c2ccccc12)C(=O)O)OCC1c2ccccc2-c2ccccc21  1.56%
34. Cc1ccc(NC(=S)N(CCN2CCCCC2)Cc2ccco2)cc1C  2.55%
35. CN(C)S(=O)(=O)c1cccc(NC(=O)COc2ccc3ccccc3c2)c1  2.88%
36. CCNC(=O)N1CCN(S(=O)(=O)c2ccc3c(c2)OCCCO3)CC1  4.26%
37. Cc1ccc(NC(=O)C(c2ccccc2)N2CCN(C(=O)c3ccco3)CC2)cc1 (stereo not given)  4.79%
38. CCCCN1C(=O)C(=O)N(CC(=O)Nc2cccc(C(C)=O)c2)C1=O  6.11%
39. CC(C)Cc1nnc(NC(=O)CCNC(=O)c2ccccc2Cl)s1  6.33%
40. Cc1ccc(NC(=S)N(CCCN2CCC(C)CC2)Cc2ccco2)cc1  8.22%
41. Cc1ccc(C(=O)NNC(=O)c2ccc3c(c2)OCCO3)cc1  9.22%
42. O=C(Nc1cccc2cccnc12)C(F)(F)F  13.4%
43. COc1ccc(S(=O)(=O)Nc2cccc3cccnc23)c(N)c1  13.6%
44. N#Cc1ccc(C(=O)OCC(=O)NC(=O)NC2CCCCC2)cc1  22.1%

With `Cc1ccc(NC(=S)N(Cc2ccco2)C(C)c2cccs2)cc1` (stereo not given) the potentiation was 141% (active).
